From PubChem BioAssay
ALDH1A1 inh = ALDH1A1 (human) enzyme inhibition; Purified ALDH1A1, NADH fluorescence, propionaldehyde substrate; Potency, µM (series often up to 75.3 µM), most hits filed as inhibitors; actives 7.3% (n = 220,000); AID 1030; active means well fitted inhibition curve with a large enough effect, not every such curve was filed as active; inconclusive means small, poorly fitted or top-dose-only effect, or another doubt; inactive means no such curve, though single readings can be large or run the other way
NPSR antagonist = neuropeptide S receptor (human) antagonism, cAMP. Q6W5P4. Potency, µM (top dose mostly 38.3 µM), hits mostly inhibitors. actives 1% (n = 220,000). CHO-NPSR cells, cAMP TR-FRET, antagonist mode. AID 1461; further: nearly all actives have a fitted effect of over 50% in size
Target sequence (Q6W5P4 whole entry, looked up): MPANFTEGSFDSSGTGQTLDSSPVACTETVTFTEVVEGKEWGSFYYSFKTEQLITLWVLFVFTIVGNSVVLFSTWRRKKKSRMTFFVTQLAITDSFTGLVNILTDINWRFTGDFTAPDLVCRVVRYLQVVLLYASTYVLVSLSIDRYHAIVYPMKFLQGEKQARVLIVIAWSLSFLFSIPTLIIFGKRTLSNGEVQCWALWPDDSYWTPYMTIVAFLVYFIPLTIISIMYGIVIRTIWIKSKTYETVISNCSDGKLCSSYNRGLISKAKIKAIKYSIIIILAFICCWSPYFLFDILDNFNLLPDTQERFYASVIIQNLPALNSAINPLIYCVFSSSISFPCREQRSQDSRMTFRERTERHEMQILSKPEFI
Tau fibril ThT = blocks human tau fibril formation measured by thioflavin T; recombinant tau K18 P301L, heparin-induced fibrillization, ThT fluorescence; Potency, µM (doses to about 57.4 µM), most hits filed as inhibitors; actives 2.1% (n = 270,000); further: nearly all actives have a fitted effect of over 55% in size
Target sequence (P10636 561-689 P618L limits assumed): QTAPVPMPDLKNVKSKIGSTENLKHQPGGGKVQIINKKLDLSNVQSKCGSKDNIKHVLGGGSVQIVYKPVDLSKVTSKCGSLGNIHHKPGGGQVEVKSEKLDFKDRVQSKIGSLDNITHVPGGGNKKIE
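Tau K18 P301L fragment (15 uM unlabeled plus 0.24 uM Alexa 594-labeled) in 100 mM sodium acetate pH 7 with compound, fibrillization induced by 20 uM heparin for 6 hr at 37 C. Thioflavin T (30 uM) added, fluorescence read after 1 hr (ex 450, em 510 nm).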
HPGD block = blocks human HPGD enzyme activity. purified HPGD, NADH fluorescence kinetic, PGE2 substrate. Potency, µM, most hits filed as inhibitors. P15428. actives 4.3% (n = 150,000). AID 894; active means well fitted inhibition curve with a large enough effect, not every such curve was filed as active; inconclusive means small, poorly fitted or top-dose-only effect, or another doubt; inactive means no such curve, though single readings can be large or run the other way
Target sequence (P15428 whole entry, looked up): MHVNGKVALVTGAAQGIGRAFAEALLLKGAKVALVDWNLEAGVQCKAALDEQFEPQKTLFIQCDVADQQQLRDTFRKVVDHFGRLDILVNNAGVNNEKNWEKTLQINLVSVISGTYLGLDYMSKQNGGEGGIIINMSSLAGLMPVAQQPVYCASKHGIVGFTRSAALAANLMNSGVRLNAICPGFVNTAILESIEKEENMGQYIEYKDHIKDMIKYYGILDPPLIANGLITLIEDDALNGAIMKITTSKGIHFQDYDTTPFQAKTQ
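20 nM HPGD preincubated 15 min at room temperature with compound in 50 mM Tris-HCl pH 8, 0.01% Tween 20. Started with 1 mM NAD+ and 30 uM prostaglandin E2; NADH fluorescence (360/450 nm) read 5 times over 30-s intervals, last minus first.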
Tau FP inhib = blocks human tau fibril formation measured by polarization | P10636 | actives 0.39% (n = 280,000) | AID 1468 | Potency, µM (doses to about 57.7 µM), hits mostly inhibitors | K18 P301L tau heparin fibrillization, Alexa594 FP, 6 h; further: nearly all actives have a fitted effect of over 55% in size
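K18 P301L tau (15 uM unlabeled/0.24 uM Alexa 594-labeled, final) + compound + heparin 20 uM final; 100 mM NaOAc pH 7; 6 hr 37 C; ThT 30 uM final added, 1 hr RT; FP ex 555/em 632 nm.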
Tau fluor cs = counter-screen for tau fibril formation inhibitors. tau K18 P301L Alexa594 fluorescence, heparin fibrillization. Potency, µM (doses to about 57.7 µM). actives 0.93% (n = 280,000). AID 1463; further: nearly all actives have a fitted effect of over 55% in size
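Human tau K18 P301L (15 uM unlabeled, 0.24 uM Alexa 594-labeled) in 100 mM sodium acetate pH 7 with 20 uM heparin, 6 hr at 37 C. ThT 30 uM added, 1 hr ambient; Alexa 594 FP and total fluorescence read at 555/632 nm.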
Each line names hits and unclear results; the compound was inactive in the other large screens; ! = a repeat was not active; [ ] = dose if it differs, or a comment. A selection: hits, their analogues and other compounds. The true share with any hit is near 9.5%. Unless noted, the call rests on the fitted dose curve; in most records, active means well fitted curve in the direction sought with a large enough effect; inconclusive means small, poorly fitted or top-dose-only effect, or another doubt; inactive means no such curve, though single readings can be large; an effect the other way counts as inactive or inconclusive.

COc1ccc(-c2cc(C(=O)N3CC4(C)CC3CC(C)(C)C4)no2)cc1 (stereo not drawn)	HPGD block 35µM
COc1ccc(CCNC(=O)C2CCN(C(=O)c3ccc([N+](=O)[O-])cc3)CC2)cc1	ALDH1A1 inh inconclusive (no result: HPGD block)
N#CC(c1cccc(Cl)c1)c1ccc2c(C(F)(F)F)cc(C(F)(F)F)nc2n1 (stereo not drawn)	ALDH1A1 inh inconclusive, NPSR antagonist 10µM, Tau fibril ThT inconclusive, Tau fluor cs inconclusive
COc1ccc(C)cc1NC(=O)c1ccccc1NS(=O)(=O)c1cccc2cccnc12	none
Cc1cc(C(=O)CN2C(=O)CCC2=O)c(C)n1Cc1ccccc1	ALDH1A1 inh 7.1µM
NS(=O)(=O)c1cc2c(cc1Cl)N[C@@H]([C@@H]1C[C@@H]3C=C[C@H]1C3)NS2(=O)=O	none (no result: NPSR antagonist)
COc1ccccc1NC(=O)CSc1nnnn1-c1ccc(C)cc1	none
Nn1cnnc1N/N=C\c1ccc(-c2ccccc2[N+](=O)[O-])o1	ALDH1A1 inh 25µM, Tau fibril ThT 7.9µM, Tau FP inhib inconclusive, Tau fluor cs inconclusive
C=CCCC(=O)Nc1nc(C)c(-c2csc(Nc3ccc(Cl)cc3Cl)n2)s1	ALDH1A1 inh inconclusive, NPSR antagonist inconclusive, Tau fibril ThT 7.94µM, Tau fluor cs 14.1µM[quencher]
CCOC(=O)C1CCCCN1Cc1cccc(OC)c1OC (stereo not drawn)	ALDH1A1 inh inconclusive
COC(=O)c1cc(NC(=O)c2ccc(OC)cc2)c(=O)oc1C	Tau fibril ThT inconclusive (no result: HPGD block)
COc1ccc(-n2c(Cn3nnc4ccccc43)n[nH]c2=S)cc1	none
O=C(O)c1ccc(-n2nc(C(F)(F)F)c3c2-c2ccoc2CC3)cc1	Tau fibril ThT inconclusive, HPGD block 22µM, Tau FP inhib inconclusive
CCN(CC)S(=O)(=O)c1ccc2c(c1)nc(SCn1nnc3ccccc3c1=O)n2CC	ALDH1A1 inh 10µM
O=C(Cc1ccc(Br)cc1)c1ccc(O)cc1O	Tau fluor cs inconclusive (no result: HPGD block)
COc1ccc2[nH]c(I)c(CCNC(C)=O)c2c1	none (no result: NPSR antagonist)
C=C(C(=O)OCC)C(=O)c1ccccc1	ALDH1A1 inh 14µM, Tau FP inhib inconclusive (no result: NPSR antagonist)
O=C(CSc1nnc(-c2cnccn2)n1Cc1ccco1)c1ccccc1	HPGD block 16µM
CCCCNS(=O)(=O)c1ccc2nc(-c3cccnc3)cc(C(=O)NCCC)c2c1	Tau FP inhib inconclusive (no result: ALDH1A1 inh, NPSR antagonist, HPGD block)
NC(=O)c1c(NC(=O)CN2C(=O)CCC2=O)sc2c1CCCCC2	ALDH1A1 inh 14.1µM, HPGD block inconclusive
CC(=O)c1ccc(Sc2ccc(C(C)=O)cc2)cc1	HPGD block 17.8µM
Cc1cc(=O)oc(C)c1C(=O)NCc1ccccc1	none
CCN(CC)C1=CC2=CC(=C(C#N)C#N)CCC2CC1 (stereo not drawn)	ALDH1A1 inh 2.2µM
CCOC(=O)c1c(S(=O)(=O)N2CCC(C(=O)Nc3ccccc3OC)CC2)c(C)n(CC)c1C	none (no result: ALDH1A1 inh, NPSR antagonist, HPGD block)
CCOC(=O)N/N=C(C)/C=C/c1ccco1	ALDH1A1 inh 10µM, Tau fibril ThT inconclusive, Tau FP inhib inconclusive
CN1CCN(c2ccc([N+](=O)[O-])cc2C(=O)c2ccc(Br)cc2)CC1	ALDH1A1 inh 28µM
COc1ccccc1C(C[N+](=O)[O-])c1c[nH]c2ccccc12 (stereo not drawn)	NPSR antagonist inconclusive, Tau FP inhib inconclusive, Tau fluor cs 32µM[quencher] (no result: ALDH1A1 inh, HPGD block)
COc1ccc(-c2cc(=O)c3c(O)c(OC)c(O)cc3o2)cc1	Tau fibril ThT inconclusive (no result: HPGD block)
Cc1ccc(-c2cc(C(=O)Nc3nn[nH]n3)c3ccccc3n2)cc1	ALDH1A1 inh inconclusive, HPGD block inconclusive
OCCSc1ncnc2c1oc1ccccc12	ALDH1A1 inh inconclusive, HPGD block 25µM
CC1CCCC(NC(=O)COC(=O)COc2ccc(Cl)cc2)C1C (stereo not drawn)	ALDH1A1 inh 1µM
C/C(=N\NS(=O)(=O)c1ccccc1)c1cc(Cl)cc(Cl)c1O	ALDH1A1 inh inconclusive (no result: HPGD block)
CCOC(=O)c1[nH]nc(-c2c(O)cc(C)cc2O)c1-c1csc(C)n1	none
CCOc1ccc(NC(=O)Cn2nnc(C(=O)OC)c2C(=O)OC)cc1	none (no result: ALDH1A1 inh, NPSR antagonist, HPGD block)
COc1ccc(C(=O)NC(=S)Nc2cccc(NC(=O)c3ccco3)c2)cc1[N+](=O)[O-]	ALDH1A1 inh 3.5µM, Tau fibril ThT inconclusive, Tau FP inhib inconclusive
NC(=O)C1CCN(C2CC(=O)N(c3cccc(F)c3)C2=O)CC1 (stereo not drawn)	ALDH1A1 inh 22µM
CCN(CC)c1ccc(CN(C(=O)Cc2coc3ccc(C)cc23)C2CCS(=O)(=O)C2)cc1 (stereo not drawn)	Tau fibril ThT inconclusive (no result: ALDH1A1 inh, NPSR antagonist, HPGD block)
Cc1ccc2nc(NC(=O)CSc3nccn3Cc3ccccc3)sc2c1	Tau fluor cs inconclusive (no result: ALDH1A1 inh, NPSR antagonist, HPGD block)
Cc1ccc2nc(-c3ccccc3O)c(Nc3ccc4c(c3)OCCO4)n2c1	ALDH1A1 inh inconclusive, Tau fibril ThT inconclusive, HPGD block inconclusive, Tau fluor cs 7.08µM[quencher]
COCc1cccc(N2C(=O)CC(C3C=C(C)C4C(=O)N(c5cccc(COC)c5)C(=O)C4C3)C2=O)c1 (stereo not drawn)	none (no result: HPGD block)
N#Cc1c(N2CCCCC2)nc(N)c2c(N)nc3c(c12)CC(c1ccccc1)O3 (stereo not drawn)	ALDH1A1 inh inconclusive, NPSR antagonist inconclusive, Tau fibril ThT inconclusive, HPGD block inconclusive, Tau fluor cs 11µM[quencher]
Nn1c(Cc2ccc(Br)cc2)n[nH]c1=S	ALDH1A1 inh 11µM (no result: HPGD block)
CCN(CC)S(=O)(=O)c1ccc(S(=O)(=O)Nc2cc3c(cc2C(C)=O)OCO3)cc1	ALDH1A1 inh 3.2µM (no result: HPGD block)
CC1(C)C(C=C(Cl)Cl)C1C(=O)N1CCN(Cc2ccccc2)CC1 (stereo not drawn)	none (no result: HPGD block)
CN(C)CCCNC(=O)c1ccc(Cc2nc3ccccc3[nH]2)cc1	none (no result: NPSR antagonist, Tau fibril ThT, Tau FP inhib, Tau fluor cs)
CCOC(=O)c1c(NC(=O)CSc2nnc(CNC(=O)c3ccco3)n2C)sc2c1CCC2	ALDH1A1 inh inconclusive
Cc1ccccc1N=Nc1ccc(O)c2ncccc12	Tau fibril ThT inconclusive
COc1ccc(Cc2n[nH]c(=S)n2N)cc1OC	ALDH1A1 inh 10µM (no result: HPGD block)
COc1cccc(CN(C)CC(=O)Nc2sc3c(c2C#N)CCC3)c1OC	ALDH1A1 inh 25µM, Tau fibril ThT inconclusive (no result: HPGD block)
CN(C)C(=S)N=Nc1[nH]c2ccccc2c1O	ALDH1A1 inh inconclusive, NPSR antagonist inconclusive, Tau fibril ThT 16µM (no result: HPGD block)
COc1ccc(-c2cc(C(=O)Oc3ccc(C)c(C)c3)c3ccccc3n2)cc1	Tau FP inhib inconclusive (no result: ALDH1A1 inh, NPSR antagonist, HPGD block)
